Out of some 2,100 compounds screened, about 210 (10%) were called active. Not shown: some 53% with an inconclusive outcome. The call rests on the fitted dose curve; in most records, active means well fitted inhibition curve with a large enough effect; inconclusive means small, poorly fitted or top-dose-only effect, or effect the other way; inactive means no such curve, though single readings can be large or run the other way. This is one part of the list. A call without a number means that no potency is given here.
test: IN Cell qHTS Assay for Inhibitors of the mTORC1 Signaling Pathway in MEF (Tsc2-/-, p53-/-) Cells: Sytravon; conditions: phospho-rpS6 immunofluorescence, 24 h; series mostly up to 38.3 µM; further: nearly all actives have a fitted effect of over 60% in size
From the text: NIH Molecular Libraries Probe Production Centers Network [MLPCN] NIH Chemical Genomics Center [NCGC] MLPCN Grant: NS059428-01 Assay Submitter (PI): Blenis, John; Hoffman, Greg; Harvard University NCGC Assay Overview: Thee mammalian target of rapamycin (mTOR) is an intracellular serine/threonine kinase Aberrant regulation of mTOR signaling plays a causative role in a number of human diseases, including cancer, benign tumors such as lymphangioleiomyomatosis (LAM) and Tuberous Sclerosis Complex (TSC), and metabolic diseases such as diabetes and obesity. This project aims to identify inhibitors of ribosomal protein S6 (rpS6) phosphorylation. The phosphorylation of rpS6 is a key event downstream of mTOR activation. The assay uses a phospho-specific antibody of phospho-rpS6 to detect inhibitors of mTOR activation. Mutations in the Tsc1 and Tsc2 genes are the underlying genetic lesions responsible for TSC, causing constitutive activation of the mTORC1 pathway and leading to profound effects on cell metabolism. Aberrant metabolism in cancer has recently received significant attention as a target to develop therapeutic agents in the treatment of cancer1. As Tsc2-/- cells have lost the ability to respond to energy and growth factor deprivation, these cells are unable to properly down regulate cellular biosynthetic processes in response to metabolic stress, and are thus extremely sensitive to glucose deprivation-induced death.2 A central goal of this project is to explore the unique cell survival and metabolic properties of cells with Tsc1 or Tsc2 by screening for compounds that selectively target the Tsc2-/- MEFs by screening both Tsc2-/- and WT MEF cell lines. We hope to better understand these aspects of TSC physiology in order to exploit them for therapeutic benefit.
NCGC IN Cell Assay Protocol: For quantitative high throughput analysis of mTORC1 signaling, we developed a cell-based assay for immuno-fluorescence based detection of rpS6 phosphorylation on the Acumen Explorer that will be used a platform for the primary small molecule screen. Mouse embryonic fibroblasts (MEFs) are cultured in 1536-well plates using DMEM + 10% FBS. Twenty-four hrs after plating, test compounds (solubilized in DMSO) are delivered and incubated with the cells for 24 hrs at 37 degree Celsius. Following the incubation, media with compound is aspirated and the cells are fixed in 4% paraformaldehyde (PFA) containing PBS + 0.2% TX-100. Next, PFA is aspirated, cells are washed two times with PBS plus 0.2% TX-100 and the cells are blocked for 1 hr at room temperature (blocking buffer: LiCOR Blocking Buffer plus 0.2% TX-100). This is followed by aspiration and staining with Alexa-488 conjugated-phospho-rpS6 Ser235/236 antibody for 2 hours at room temperature (Cell Signaling Technology # 4803, 1:50 dilution in blocking buffer). Cells are washed two times with PBS plus 0.2% TX-100, and stained with 10 uM propidium iodide (PI) for 20-25 minutes for cell number measurement (1:500 dilution of Hoescht staining is also added for IN Cell imaging). Active wells which are selected (based on Acumen results) are imaged on the IN Cell 1000 (GE Healthcare) using the D360/40X and HQ480/40X excitation filters for the Hoechst and Alexa-488 cytoplasmic stains, respectively. The fluorescence emission filters used were HQ460/40M and HQ535/50M for the Hoechst and Alexa-488 cytoplasmic stains, respectively. The normalized phospho-S6 staining is calculated as the ratio of […] for the single concentration rapamycin control (7.5 nM) and DMSO columns. […] Inhibition of the pathway is defined based on the normalized phospho-S6 intensity in rapamycin treated cells. Each treatment is reported as the % positive cells in the well, where thresholds are defined by selecting wells with the highest and lowest signal and differentiating between the % non-active and % active populations. […]
Potency means the concentration at half of the fitted maximal effect.

| SMILES | Potency |
| --- | --- |
| O=C(Nc1ccccc1)N(Cc1ccc2c(c1)OCO2)C1CCN(Cc2ccccc2)CC1 | inactive |
| O=c1oc2ccccc2cc1-c1cn2cc(Cc3ccc(F)cc3)sc2n1 | 1.65 µM (active) |
| Cc1ccc(-n2c(/C=C/c3ccc(Br)s3)nc3ccccc3c2=O)cc1C | inactive |
| Cc1cccc(CN2CC=C(c3noc(CCC(=O)Nc4ccc(C)c(F)c4)n3)CC2)c1 | inactive |
| CCc1ccc(-n2nc(C)c3c2NC(=O)CSC3c2ccc(OC)cc2OC)cc1 (centres undefined) | inactive |
| CCOc1ccc(NC(=O)c2cccn(Cc3cccc(Cl)c3)c2=O)cc1 | inactive |
| CCOc1ccc(NC(=O)c2cc3c(C)nn(-c4ccccc4)c3s2)cc1 | 14.7 µM (active) |
| Nc1c(C(=O)Nc2cccc(Br)c2)sc2nc3c(cc12)N1CCC3CC1 | inactive |
| COc1ccc2nc(NC(=O)c3nc(S(=O)(=O)Cc4cccc(C)c4)ncc3Cl)sc2c1 | 16.5 µM (active) |
